# Inconclusive results are not listed. Entries that show only a call come without a potency. The source made the active and inactive calls. The call rests on the fitted dose curve; in most records, active means well fitted cell-killing curve with a large enough effect; inconclusive means small, poorly fitted or top-dose-only effect; inactive means flat fitted curve, though single readings scatter.
# Assay: Quantitative highthroughput screen to assess conditional lethalithy of P12 Ichikawa cells grown in RPMI1640 with untreated serum (RPMI+s) (AID 1963881); further: nearly all actives have a fitted effect of over 35% in size
# Settings: ATP luminescence, 48 h; Potency: viability; series mostly up to 45.8 µM
# From the text: Assay Provider: Jason Cantor Ph.D.
# Department of Biochemistry
# University of Wisconsin-Madison, Madison, WI, USA
# Chemical screening studies have identified drug sensitivities across hundreds of cancer cell lines but most putative therapeutics fail to translate. Discovery and development of drug candidates in models that more accurately reflect nutrient levels in human blood is a major challenge. Here we performed high-throughput screens in conventional versus Human Plasma-Like Medium (HPLM) to identify compounds that were "missed" when screening using the artificial culture condition. Sets of conditional anticancer compounds spanned phases of clinical development and included non-oncology drugs were assessed. […] We also traced conditional phenotypes for several chemotherapeutics to availability of HPLM-specific metabolites and confirmed others for compounds whose reported targets are encoded by nonessential genes. Our findings establish generalizable strategies for exploiting conditional lethality in HPLM to reveal therapeutic candidates and mechanisms of action in cancer cells.
# Described herein are the results of each viability screens against three cell lines: NOMO1 (an acute myeloid leukemia cell line); P12-Ichikawa (a T-cell acute lymphoblastic leukemia); and SEM (a B-cell ALL). Each assay was screened using 3 different cell culture media: homemade human plasma-Like medium with 10% dialyzed fetal bovine serum (HPLM+ds); RPMI1640 with 10% untreated FBS and 5mM glucose (RPMI+s); and RPMI1640 with 10% dialyzed fetal bovine serum and 5 mM glucose (RPMI+ds).
# PROTOCOL TABLE (as described by Inglese J, Shamu CE and Guy RK. 2007)
# SEQUENCE No. (e.g., 1, 2, 3, etc.); […] (e.g., Cells, Incubation, Reagent, etc.); VALUE and DESCRIPTION.
# 1; Cells; 5 uL; white, solid bottom 1536-well Greiner assay plate.
# 2; Compounds; 23 nL; Kalypsis pin tool (Wako USA) equipped with a 1536-well pin head to transfer to the assay plates.
# 3; Incubation; 48 hours; 37C incubation.
# 4; Reagent; 3 uL; CellTiter Glo (Promega).
# 5; Incubation; 5 min, room temperature
# 6; Detection; Luminescence, Viewlux PerkinElmer.
# NOTES (numbers refer to Sequence numbers above)
# 1. Briefly, 5 ul of cell reagent was dispensed using a Multidrop Combi Dispenser. The NOMO1 and SEM cells were plated at 500 cells/well and the P12-Ichikawa line at 1000 cells/well.
# 2. After seeding the cells, 23 nL of MIPE 4.1 library compounds (in DMSO) were added to each plate using a Kalypsys 1536 Pintool dispenser. Bortezomib at final concentration of […] and DMSO were added to each plate as positive and negative controls respectively. For each screen, MIPE 4.1 compounds were added over an eleven-point concentration range […] in 3-fold dilutions.
# 3. Each plate was covered with a stainless steel gasketed lid to prevent evaporation and incubated for 48 hour at 37C, 95% relative humidity, and 5% CO2.
# 4-5. Three microliter CellTilter-GloTM luminescent substrate mix (Promega) reagent was added to the assay plate and incubated at room temperature for 5 min.
# 6. The luminescence signal was measured using a ViewLux (PerkinElmer) multiplate reader with a 2 second exposure time per plate. Data for each compound were normalized as percent viability such that measurements for DMSO and the empty well controls in each plate were defined as 100% and 0%, respectively.
# Potency means the concentration at half of the fitted maximal effect.
row,SMILES,Potency
1,C[C@H](NCc1ccc2c(c1)nc(NC(=O)c1ccc(-c3cn[nH]c3)s1)n2CCc1ccccc1)C(C)(C)C,9.35 µM (active)
2,Cc1cc(Nc2ncnc3ccc(-c4ccc(CNCCS(C)(=O)=O)o4)cc23)ccc1Oc1ccn2ncnc2c1,1.18 µM (active)
3,C=C(c1ccc(C(=O)O)cc1)c1cc2c(cc1C)C(C)(C)CCC2(C)C,inactive
4,CC(=O)N(C)C1(c2ccccc2)CCN(CCC[C@]2(c3ccc(Cl)c(Cl)c3)CCCN(C(=O)c3ccccc3)C2)CC1,7.43 µM (active)
5,Cc1ccnc(NS(=O)(=O)c2ccc(NC(=O)Nc3ccc(S(=O)(=O)Nc4nccc(C)n4)cc3)cc2)n1,0.469 µM (active)
6,CCN(CC)Cc1ccc2cc(COC(=O)Nc3ccc(C(=O)NO)cc3)ccc2c1,2.35 µM (active)
7,O=C1c2ccccc2-[n+]2ccc3c([nH]c4ccccc43)c21,8.33 µM (active)
8,Cc1ccnc2c1NC(=O)c1cccnc1N2C1CC1,inactive
9,C[C@H]1[C@@H](OC(=O)CCC(=O)O)O[C@@H]2O[C@@]3(C)CC[C@@H]4[C@H](C)CC[C@@H]1[C@@]24OO3,5.26 µM (active)
10,COCCCOc1cc(C[C@@H](C[C@H](N)[C@@H](O)C[C@H](C(=O)NCC(C)(C)C(N)=O)C(C)C)C(C)C)ccc1OC,inactive
11,CCCCCCCCCCCCCCCCCCCCCCO,inactive
12,Cn1cc(C[C@@H](N)C(=O)O)c2ccccc21,inactive
13,O=C1NC(=O)C(c2cnc3ccccn23)=C1c1cn2c3c(cc(F)cc13)CN(C(=O)N1CCCCC1)CC2,0.166 µM (active)
14,C=C(C)[C@@H]1CC[C@]2(C)CC[C@]3(C)[C@H](CC[C@@H]4[C@@]5(C)CC[C@H](O)C(C)(C)[C@H]5CC[C@]43C)[C@@H]12,inactive
15,CC[C@H]1OC(=O)[C@H](C)C(=O)[C@H](C)[C@@H](O[C@H]2O[C@H](C)C[C@H](N(C)C)[C@@H]2O)[C@](C)(OC)C[C@@H](C)C(=O)[C@H](C)[C@H]2N(CCCCn3cnc(-c4cccnc4)c3)C(=O)O[C@]12C,inactive
16,Fc1ccc(C(c2ccc(F)cc2)N2CCN(CC=Cc3ccccc3)CC2)cc1,inactive
17,O=C1CCC[C@@H]2[C@H]3CCC[N+]4([O-])CCC[C@@H](CN12)[C@@H]34 (stereo not given in full),inactive
18,NC1CCC(N[C@@H]2C[C@H]2c2ccccc2)CC1 (stereo not given in full),inactive
19,O=C(O)CCCCCC(=O)NN=C1CCCC1,inactive
20,CCOc1cc2ncc(C#N)c(Nc3ccc(OCc4ccccn4)c(Cl)c3)c2cc1NC(=O)C=CCN(C)C,1.05 µM (active)

row,SMILES,Potency
1,CS(=O)(=O)c1ccc(C(=O)Nc2ccc(Cl)c(-c3ccccn3)c2)c(Cl)c1,inactive
2,CCCCc1ccc(NS(=O)(=O)c2ccc(C)c(C(=O)N3CCN(c4cccc(C)c4C)CC3)c2)cc1,inactive
3,NCCCCNCCCN,18.7 µM (active)
4,NS(=O)(=O)OC[C@@H]1C[C@@H](n2ccc3c(N[C@H]4CCc5ccccc54)ncnc32)C[C@H]1O,2.09 µM (active)
5,CNC(=O)c1ccc(Nc2cc(Nc3ccccc3S(=O)(=O)C(C)C)c3cc[nH]c3n2)nc1,1.87 µM (active)
6,O=C(Nc1cc2cc[nH]c2cn1)c1ccccc1,14.8 µM (active)
7,NC(=O)c1ccc(N(C(N)=O)c2c(F)cccc2F)nc1-c1ccc(F)cc1F,inactive
8,CN(C)[C@@H](CCOc1cccc2ccccc12)c1ccccc1,inactive
9,O=C(C1CC1)N1CC[C@@H](Cc2n[nH]c(=O)n2-c2ccc(-c3ccc4occc4c3)cc2)C1,inactive
10,Cc1cc(C(C)(C)C)cc(C)c1CC1=NCCN1,inactive
11,COC(=O)[C@]12CCC(C)(C)C[C@@H]1[C@@H]1C(=O)C=C3[C@@]4(C)C=C(C#N)C(=O)C(C)(C)[C@@H]4CC[C@@]3(C)[C@]1(C)CC2,9.35 µM (active)
12,COc1cc2ncn(-c3cc(OCc4ccccc4S(C)(=O)=O)c(C#N)s3)c2cc1OC,inactive
13,CCc1cnn2c(NCc3ccc[n+]([O-])c3)cc(N3CCCC[C@@H]3CCO)nc12,0.118 µM (active)
14,COc1ccc(C=Cc2cc(OC)c(OC)c(OC)c2)cc1NC(=O)[C@H](N)CO,0.0166 µM (active)
15,NC(=O)[C@H]1CCS[C@@H]2C[C@]3(CCCN3C(=O)Cc3ccc(NC(=O)COc4ccc(Cl)cc4Cl)cc3)C(=O)N12,1.17 µM (active)
16,Cc1c(-c2ccnn2C)cc(C(=O)NCc2ccc(S(C)(=O)=O)cn2)c(=O)n1-c1cccc(C(F)(F)F)c1,inactive
17,CON=C(C(=O)N[C@@H]1C(=O)N2C(C(=O)OCOC(=O)C(C)(C)C)=C(C=Cc3scnc3C)CS[C@H]12)c1csc(N)n1,14.8 µM (active)
18,O=C1NC(=O)C(=Cc2cccc(C(F)(F)F)c2)S1,inactive
19,CN1CCCN(C(=O)c2cccc(-c3ccc(C=C4C(=O)Nc5ccc(Cl)cc54)o3)c2)CC1,5.9 µM (active)
20,Cc1cc(Cl)ccc1OCCCC(=O)NO,5.9 µM (active)

# — PubChem BioAssay (NCATS)
